Among the test systems are HOP-92 NSCLC; K-562 leukemia; MALME-3M melanoma; RXF 393 renal; UACC-257 melanoma; SK-MEL-28 melanoma; SN12C renal; TK-10 renal; CAKI-1 renal; A498 renal; RPMI-8226 leukemia; BT-549 breast; MDA-MB-435 melanoma; HCC-2998 colon; OVCAR-3 ovarian.
Common to all, as to test: NCI-60 one-dose screen, 48 h (100 = growth as untreated, 0 = no growth, -100 = all killed)
What all share (details): 10 µM

Several values for one entry are separate records, joined by “and”; a condition that tells them apart may be missing. Identical values can stand only once. This is part of a sample that, as a whole, favours compounds with a hit. Of some 83,000 tested, about 20% had one in any assay.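 Treatment: one concentration, 48 hours, 96-well format. Scoring: percent growth, with anything below 10 considered active.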 Activity calls are given as the source filed them.

For the compound `N#Cc1c(-n2c(Br)c(Br)c3cc(Br)ccc32)[nH]c2c(Br)cc(Br)cc12`, the growth in the experiment on HOP-92 NSCLC is -31.4% (active); in the experiment with K-562 leukemia it was 7.11% (active); in the experiment with MALME-3M melanoma, -17.4% (active); in the experiment on RXF 393 renal, -31.7% (active); in the experiment on UACC-257 melanoma, -23.8% (active); in the experiment on SK-MEL-28 melanoma it was 5.46% (active). In addition, the growth in the experiment with SN12C renal was 0.622% (active); in the experiment on TK-10 renal, -2.55% (active); with CAKI-1 renal, -3.39% (active); in the experiment with A498 renal it was -73% (active); in the experiment with RPMI-8226 leukemia, -3.21% (active); in the experiment with BT-549 breast it was -54.7% (active). The growth in the experiment on MDA-MB-435 melanoma is -0.901% (active); in the experiment on HCC-2998 colon, 2.82% (active).
Turning to `CC1=C[C@H]2O[C@@H]3C[C@@H](O)[C@](C)([C@@]2(C)CC1)[C@@]31CO1`, the growth is 41.3% (inactive) in the experiment on HOP-92 NSCLC; 18.5% (inactive) in the experiment on K-562 leukemia; 21% (inactive) with MALME-3M melanoma; 15.3% (inactive) in the experiment on RXF 393 renal; 27.1% (inactive) in the experiment with SK-MEL-28 melanoma; 25.4% (inactive) in the experiment on SN12C renal. Besides, the growth in the experiment on TK-10 renal is 52.8% (inactive); with A498 renal, 39.2% (inactive); in the experiment with RPMI-8226 leukemia, 29.3% (inactive); with OVCAR-3 ovarian, 38.9% (inactive); in the experiment on BT-549 breast, 21.1% (inactive); with MDA-MB-435 melanoma, 21.1% (inactive). For the same compound, the growth in the experiment with HCC-2998 colon is 18.2% (inactive).
Take `CN(CCF)/N=N/c1nc[nH]c1C(N)=O`: the growth is 77.9% (inactive) with HOP-92 NSCLC; 22.2% (inactive) in the experiment on K-562 leukemia; 37.5% (inactive) in the experiment with MALME-3M melanoma; 76.6% (inactive) with RXF 393 renal; 53.8% (inactive) in the experiment with UACC-257 melanoma; 49.3% (inactive) in the experiment on SK-MEL-28 melanoma. Besides, the growth was 48.4% (inactive) in the experiment on SN12C renal; 25.2% (inactive) in the experiment with TK-10 renal; 14.1% (inactive) with CAKI-1 renal; 87% (inactive) in the experiment with A498 renal; 25.5% (inactive) in the experiment with RPMI-8226 leukemia; 85.8% (inactive) with BT-549 breast. For the same compound, the growth was 39.6% (inactive) with MDA-MB-435 melanoma and 38.7% (inactive) in the experiment with HCC-2998 colon.
Turning to `C[C@@H]1C[C@H]2C(=O)O[C@@H](C)C(NC(=O)[C@H](Cc3cc(F)cc(F)c3)NC(=O)Nc3ccc(OS(=O)(=O)F)cc3)C(=O)N3CCC[C@H]3C(=O)N3CCO[C@H](C)[C@H]3C(=O)N[C@@H](CO)C(=O)N2C1` (stereo not given in full), the growth was 9.16% (active) in the experiment with HOP-92 NSCLC; 20.7% (inactive) in the experiment on K-562 leukemia; 39% (inactive) in the experiment with MALME-3M melanoma; -5.55% (active) in the experiment on RXF 393 renal; 16.2% (inactive) in the experiment with UACC-257 melanoma; 40.5% (inactive) in the experiment on SK-MEL-28 melanoma. The growth is 21.1% (inactive) with SN12C renal; 71.7% (inactive) in the experiment on TK-10 renal; 39.4% (inactive) in the experiment on CAKI-1 renal; 19.7% (inactive) with RPMI-8226 leukemia; 22.4% (inactive) with BT-549 breast; 20.8% (inactive) in the experiment with MDA-MB-435 melanoma. In addition, the growth in the experiment with HCC-2998 colon is 23.9% (inactive).
On to `COC(=O)[C@H]1[C@@H](O)[C@@]2(O)c3c(OC)cc(OC)cc3O[C@@]2(c2ccc(OC)cc2)[C@@H]1c1ccccc1`, for which the growth with HOP-92 NSCLC was -12.5% (active); in the experiment with K-562 leukemia, 2.1% (active); with MALME-3M melanoma, -21.8% (active); in the experiment with RXF 393 renal it was -20.3% (active); in the experiment with SK-MEL-28 melanoma, -19.2% (active); in the experiment on SN12C renal it was -11.5% (active). The growth was -11.9% (active) in the experiment with TK-10 renal; -6.21% (active) with CAKI-1 renal; -31.4% (active) with A498 renal; -9.7% (active) in the experiment with RPMI-8226 leukemia; -9.22% (active) with OVCAR-3 ovarian; -17.5% (active) with BT-549 breast. Further, the growth with MDA-MB-435 melanoma is -11.1% (active); with HCC-2998 colon, 0.34% (active).
On to `C/C=C/CC(C)C(O)[C@H](NC(=O)[C@@H]1CCCN1C(=O)C(C)(C)NC(=O)CCCCCCCCC)C(=O)NC(C)(C)C(=O)N[C@@H](CCC(N)=O)C(=O)N[C@H](CCC(N)=O)C(=O)NC(C)(C)C(=O)NC(C)(C)C(=O)N[C@@H](CCC(N)=O)C(=O)N[C@H](CC(C)C)C(=O)N[C@H](CO)CC(C)C` (stereo not given in full), for which the growth in the experiment on HOP-92 NSCLC is -16.5% (active) and -24.9% (active); in the experiment with K-562 leukemia, -50.1% (active) and 18% (inactive); in the experiment on MALME-3M melanoma it was -41.5% (active) and -92.4% (active); in the experiment on RXF 393 renal it was -54.3% (active) and -73.3% (active); in the experiment on UACC-257 melanoma it was -71.9% (active) and -73.2% (active); in the experiment on SK-MEL-28 melanoma, -84.9% (active) and -100% (active). Moreover, the growth was 2.83% (active) and -20.9% (active) with SN12C renal; 25.8% (inactive) and -4.38% (active) with TK-10 renal; 17.6% (inactive) and 1.1% (active) with CAKI-1 renal; -48.1% (active) and -26.1% (active) in the experiment with A498 renal; -13.2% (active) and -31.7% (active) in the experiment with RPMI-8226 leukemia; -18.7% (active) in the experiment with OVCAR-3 ovarian. For the same compound, the growth in the experiment with BT-549 breast was -77.4% (active) and -78.3% (active); in the experiment on MDA-MB-435 melanoma, -52.8% (active) and -87.1% (active); in the experiment on HCC-2998 colon it was -36.1% (active) and -5.11% (active).
For the compound `CC1=C(CCC=NNC(N)=O)C2=C(C)C3(CC3)[C@@](C)(O)C(=O)C2=C1`, the growth in the experiment on K-562 leukemia was 54.7% (inactive); with MALME-3M melanoma it was -71.1% (active); in the experiment on RXF 393 renal, -93.6% (active); in the experiment on UACC-257 melanoma, -62.1% (active); in the experiment on SK-MEL-28 melanoma, -48.8% (active); in the experiment with SN12C renal, 1.73% (active). The growth in the experiment with TK-10 renal is -9.84% (active); with CAKI-1 renal it was 0.975% (active); with RPMI-8226 leukemia it was 59.8% (inactive); in the experiment on BT-549 breast it was -93.5% (active); in the experiment with MDA-MB-435 melanoma, -27.9% (active); in the experiment with HCC-2998 colon, -73.2% (active).
On to `COc1cc2c(cc1OC)[C@@H]1N(CC2)C(=O)c2ccccc2[C@@]1(C)C(=O)O`, for which the growth was 123% (inactive) in the experiment on HOP-92 NSCLC; 105% (inactive) in the experiment with K-562 leukemia; 64.6% (inactive) with MALME-3M melanoma; 127% (inactive) in the experiment on RXF 393 renal; 107% (inactive) in the experiment on UACC-257 melanoma; 113% (inactive) in the experiment with SK-MEL-28 melanoma. The growth was 102% (inactive) with SN12C renal; 107% (inactive) in the experiment on TK-10 renal; 101% (inactive) in the experiment on CAKI-1 renal; 89.4% (inactive) in the experiment on A498 renal; 110% (inactive) with RPMI-8226 leukemia; 122% (inactive) with OVCAR-3 ovarian. The growth with BT-549 breast was 108% (inactive); with MDA-MB-435 melanoma, 103% (inactive); in the experiment on HCC-2998 colon it was 110% (inactive).
